Inconclusive results are not listed. A number with no mark means an inactive call. Unless noted, the call rests on the fitted dose curve; in most records, active means well fitted cell-killing curve with a large enough effect in the repeat runs; inconclusive means weak or mixed curves, or effect the other way; inactive means no such curve, though single readings can be large or run the other way.
Experiment: qHTS assay for small molecule activators of the heat shock response signaling pathway - cell viability counter screen (AID 743209); further: nearly all actives have a fitted effect of over 50% in size
Conditions: HSE-bla HeLa viability, CellTiter-Glo luminescence, 5 h; series mostly up to 62.6 µM; activity change, negative = cytotoxicity: at the top concentration
Outline: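 Cytotoxicity counter screen run in parallel with the HSE beta-lactamase reporter, using the same wells. HeLa HSE-bla cells received compound for 5 h at 37 C; ATP-based CellTiter-Glo luminescence was measured after 30 min at room temperature.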
On the % scale 0 is the no-effect control and ±100 the full control effect.

| SMILES | activity change, negative = cytotoxicity |
| --- | --- |
| CC(=O)OCC(=O)[C@@]1(O)CC[C@H]2[C@@H]3CCC4=CC(=O)C=C[C@]4(C)[C@@]3(F)[C@@H](O)C[C@@]21C | -2.84% |
| CC1(C)C(=O)NC(=O)N1CO | 3.12% |
| O=C(OCCOCCOCCOC(=O)c1ccccc1)c1ccccc1 | 8.72% |
| NC(=O)c1ccccc1 | 16.2% [at 81.1 µM] |
| CC(COc1ccccc1)NC(C)C(O)c1ccc(O)cc1 (centres undefined) | 2.93% |
| O=[N+]([O-])c1ccc(Cl)cc1Cl | 4.02% |
| C=CC(=O)NC(C)(C)C | 3.62% |
| CCCCCCCCCCCCCCCCC(=O)O | 1.02% |
| CCCCCCCCS | 2.69% [at 81.1 µM] |
| C=C(C)C(=O)OCCCCCCCCCCOC(=O)C(=C)C | 0.266% |
| CCCCCCCCCCCCCCCCCCCl | -2.21% [at 5.95 µM] |
| CCCC(=O)OCc1ccccc1 | 1.69% |
| C[C@@H](O)[C@H]1C(=O)N2C(C(=O)O)=C(S[C@@H]3CN[C@H](CNS(N)(=O)=O)C3)[C@H](C)[C@H]12 | -0.739% |
| CCCc1ccc(OC)cc1 | -1.22% [at 81.1 µM] |
| FC1(F)C(F)(F)C(F)(F)C2(F)C(F)(C1(F)F)C(F)(F)C(F)(F)C1(F)C(F)(F)C(F)(F)C(F)(F)C(F)(F)C12F (centres undefined) | -6.68% |
| O=C1CCCN1CCO | -8.51% |
| COC(=O)c1cc(Cl)ccc1[N+](=O)[O-] | -3.39% |
| OCCOc1cccc(OCCO)c1 | 0.328% |
| O=C(O)c1ccc2cc(O)ccc2c1 | 5.69% |
| C=CC(=O)OCCCCCCCCCC | 2.79% |
| CC(Cc1ccccc1)(NC(=O)CN)c1ccccc1 (centres undefined) | 0.408% |
| CCOC(OCC)OCC | -5.52% |
| C[Si](C)(C)O[Si](C)(C)O[Si](C)(C)C | 8.15% |
| CCCCCCCCCCCC(=O)OCC | 0.231% |
| CC(C)Cc1nccs1 | 2.82% [at 81.1 µM] |
| O=C(c1ccc(Cl)cc1)c1ccc(Cl)cc1 | 2.75% |
| O=Cc1ccc([N+](=O)[O-])cc1 | -2.5% [at 81.1 µM] |
| N#Cc1ccc(CC(=O)c2cccc(C(F)(F)F)c2)cc1 | -0.106% |
| OCCCO | 0.807% [at 81.1 µM] |

Experiment: qHTS assay for small molecule activators of the heat shock response signaling pathway (AID 743210; active means well fitted activation curve with a large enough effect in the signal ratio in the repeat runs, with a control signal flat, not every such curve was filed as active; the % refers to the signal ratio)
Conditions: HeLa HSE-bla reporter, beta-lactamase ratio, 5 h; series mostly up to 62.6 µM; activation: at the top concentration
Outline: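 Heat shock element–beta-lactamase HeLa reporter cells; qHTS with compounds for 5 h at 37 C; detection by FRET substrate fluorescence after 2.5 h at RT.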

| SMILES | activation |
| --- | --- |
| CC(=O)OCC(=O)[C@@]1(O)CC[C@H]2[C@@H]3CCC4=CC(=O)C=C[C@]4(C)[C@@]3(F)[C@@H](O)C[C@@]21C | -1.1% |
| CC1(C)C(=O)NC(=O)N1CO | 0.76% |
| O=C(OCCOCCOCCOC(=O)c1ccccc1)c1ccccc1 | -1.69% |
| NC(=O)c1ccccc1 | 0.199% [at 81.1 µM] |
| O=[N+]([O-])c1ccc(Cl)cc1Cl | -0.0248% |
| C=CC(=O)NC(C)(C)C | -0.243% |
| CCCC1CCOC(C)S1 (centres undefined) | -1.75% |
| CCCCCCCCCCCCCCCCC(=O)O | -0.277% |
| CCCCCCCCS | 1.35% [at 81.1 µM] |
| CCCCCCCCCCCCCCCCCCCl | -1.98% [at 5.95 µM] |
| CCCC(=O)OCc1ccccc1 | 0.0729% |
| CC1=CC(=C(c2ccc(N)cc2)c2ccc(N)cc2)C=CC1=N | -0.545% [at 5.95 µM] |
| C[C@@H](O)[C@H]1C(=O)N2C(C(=O)O)=C(S[C@@H]3CN[C@H](CNS(N)(=O)=O)C3)[C@H](C)[C@H]12 | -0.793% |
| Nc1cccc2c(=O)[nH][nH]c(=O)c12 | -0.19% [at 81.1 µM] |
| CCCc1ccc(OC)cc1 | -1.47% [at 81.1 µM] |
| FC1(F)C(F)(F)C(F)(F)C2(F)C(F)(C1(F)F)C(F)(F)C(F)(F)C1(F)C(F)(F)C(F)(F)C(F)(F)C(F)(F)C12F (centres undefined) | -1.6% |
| COC(=O)c1cc(Cl)ccc1[N+](=O)[O-] | -1.26% |
| O=C(O)c1ccc2cc(O)ccc2c1 | 0.185% |
| C=CC(=O)OCCCCCCCCCC | 1.48% |
| CCCOC(C)=O | -1.35% |
| CC(Cc1ccccc1)(NC(=O)CN)c1ccccc1 (centres undefined) | 1.53% |
| CCOC(OCC)OCC | -0.114% |
| C[Si](C)(C)O[Si](C)(C)O[Si](C)(C)C | -0.323% |
| CCCCCCCCCCCC(=O)OCC | 0.0576% |
| CC(C)Cc1nccs1 | -0.223% [at 81.1 µM] |
| CCCCCCCCCCCCN1CCOCC1 | -0.735% |
| O=Cc1ccc([N+](=O)[O-])cc1 | -0.61% [at 81.1 µM] |
| N#Cc1ccc(CC(=O)c2cccc(C(F)(F)F)c2)cc1 | 1.66% |
| O=[N+]([O-])c1cccc(I)c1 | -0.124% |
| OCCCO | -0.922% [at 81.1 µM] |

Source: PubChem BioAssay (Tox21)
